Reference: the supplement of paper PMC6555819

Columns and labels:
Test in all cases: PBM binding z-score (relative to random genomic background probes); higher = stronger binding; sequences stand for … in GC…GCGATTGACAGCGTAGAATGAAGG
[1] = test system: PPARg:RXRa DBDmut IVT, anti-RXR (DBD mutation: RXRa K156A/R161A, NR concentration 270 nM, RXRa partner concentration 90 nM)
How it was run: (§1)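 Custom Agilent 4×180K protein-binding microarrays carried double-stranded probes. Their 34-nt variable regions held direct-repeat seeds, single-nucleotide variants, half-site ablations and random human genomic background sequences. Arrays were incubated 1 h with ligand-free nuclear receptor dimers in PBS pH 7.4, 2% milk, 0.02% Triton X-100, 1 mM DTT, 0.2 mg/mL BSA and 0.4 mg/ml salmon testes DNA. Antibodies against each partner (one per run) detected binding, and scanned fluorescence was regression-normalized. Binding z-scores use random background probes as reference.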

[2] = test system: PPARg:RXRa IVT, anti-PPARg (NR concentration 270 nM, RXRa partner concentration 90 nM)
How it was run: as §1

[3] = test system: PPARg homodimer (NR concentration 180 nM)
How it was run: as §1

[4] = test system: PXR:RXRa (NR concentration 270 nM, RXRa partner concentration 90 nM)
How it was run: as §1

[5] = test system: PXR homodimer (NR concentration 270 nM)
How it was run: as §1

[6] = test system: RARa:RXR (NR concentration 270 nM, RXRa partner concentration 90 nM)
How it was run: as §1

[7] = test system: RARa homodimer (NR concentration 270 nM)
How it was run: as §1

[8] = test system: RARb:RXRa (NR concentration 270 nM, RXRa partner concentration 90 nM)
How it was run: as §1

[9] = test system: RARb homodimer (NR concentration 270 nM)
How it was run: as §1

[10] = test system: RARg:RXRa (NR concentration 270 nM, RXRa partner concentration 90 nM)
How it was run: as §1

[11] = test system: RARg homodimer (NR concentration 270 nM)
How it was run: as §1

[12] = test system: RXRa DBDmut IVT, anti-RXR (DBD mutation: RXRa K156A/R161A, NR concentration 90 nM)
How it was run: as §1

[13] = test system: RXRa homodimer (NR concentration 180 nM)
How it was run: as §1

[14] = test system: THRa:RXRa (NR concentration 90 nM, RXRa partner concentration 90 nM)
How it was run: as §1

[15] = test system: THRa homodimer (NR concentration 90 nM)
How it was run: as §1

[16] = test system: VDR homodimer (NR concentration 270 nM)
How it was run: as §1

Sequence | PBM binding z-score [1] | PBM binding z-score [2] | PBM binding z-score [3] | PBM binding z-score [4] | PBM binding z-score [5] | PBM binding z-score [6] | PBM binding z-score [7] | PBM binding z-score [8] | PBM binding z-score [9] | PBM binding z-score [10] | PBM binding z-score [11] | PBM binding z-score [12] | PBM binding z-score [13] | PBM binding z-score [14] | PBM binding z-score [15] | PBM binding z-score [16]
CCGAGTAGGTTACGAGTGGGCATTCAGTGCGAAT | 4.82 | 3.49 | 0.313 | 0.0829 | -0.15 | 0.124 | -0.322 | 0.921 | 0.401 | 0.298 | 0.292 | -0.0539 | 0.364 | 0.606 | -0.579 | 0.108
CTATGTAGGTTAAGGGGGTCGTTCAGTTTGAAAG | 7.46 | 7.3 | 2.23 | 3.86 | 6.99 | 3.39 | 1.49 | 2.37 | 2.42 | 2.9 | 2.06 | 1.7 | 2.93 | 2.7 | 1.62 | 4.04
TCGAGTAGGCTACGGGGGCATTCAGGGATGAAGA | 2.36 | 3.36 | 0.299 | 1.77 | 0.484 | 1.43 | -0.44 | 0.961 | 1.01 | 1.2 | 0.904 | 0.682 | 1.13 | 3.63 | 0.228 | 2.66
CTATGTAGTTTAAGGGGGTCATTCAGTTTGAAAG | 3.79 | 4.99 | 4.75 | 5.93 | 13.2 | 5.64 | 2.73 | 3.68 | 3.89 | 4.53 | 3.58 | 3.27 | 5.05 | 3.79 | 2.91 | 7.03
CCGAGTAGGTGACGAGGGGGCATTCAGTGCGAAT | 5.58 | 5.86 | 1.39 | 4.21 | 5.4 | 2.76 | 0.823 | 1.75 | 1.89 | 2.34 | 2.1 | 1.05 | 1.35 | 3.34 | 0.888 | 3.45
CTATGTACGTTAAGGGGGTCATTCAGTTTGAAAG | 3.42 | 5.2 | 3.11 | 5.68 | 9.08 | 5.5 | 1.37 | 3.45 | 3.65 | 4.57 | 3.69 | 2.99 | 5.04 | 3.86 | 2.71 | 5.96
CCGAGTAGGTAACGAGGGGGCATTCAGTGCGAAT | 3.83 | 3.65 | 0.975 | 3.42 | 4.31 | 2.24 | 0.592 | 1.31 | 1.62 | 1.9 | 1.27 | 0.932 | 1.21 | 2.73 | 0.519 | 3.01
CCGGGTAGGTTACGAGGGGGCATTCAGTGCGAAT | 1.95 | 4.17 | 1.56 | 5 | 4.47 | 3.19 | 0.857 | 2.21 | 2.2 | 3.26 | 2.22 | 0.966 | 2.35 | 3.94 | 0.875 | 2.55
TCGAGTAGGTGACGGGGGCATTCAGGGATGAAGA | 5.39 | 6.13 | 2.07 | 3.15 | 1.91 | 2.63 | 0.214 | 2.45 | 2.01 | 2.59 | 1.91 | 1.94 | 1.86 | 3.83 | 1.64 | 3.28
CCGAGTATGTTACGAGGGGGCATTCAGTGCGAAT | 1.52 | 1.95 | 1.3 | 3.07 | 4.74 | 2.27 | 0.735 | 1.15 | 1.63 | 1.76 | 1.26 | 2.1 | 1.31 | 2.31 | 0.458 | 3.74
CTATGTAGGTTAAGGGGGTCATTAAGTTTGAAAG | 7.49 | 7.73 | 3.7 | 5.89 | 12.5 | 5.37 | 1.68 | 3.58 | 3.65 | 4.97 | 3.44 | 2.43 | 5.43 | 3.79 | 2.03 | 6.07
TCGAGTAGGTTAAGGGGGCATTCAGGGATGAAGA | 4.21 | 4.69 | 2.85 | 2.67 | 1.9 | 2.87 | 1.41 | 2.47 | 2.37 | 3.17 | 2.01 | 1.92 | 2.62 | 3.58 | 1.48 | 3.24
TCGAGTAGGTTACGGGGGCATTCACGGATGAAGA | 5.07 | 6.04 | 2.12 | 3.21 | 1.4 | 3.16 | 0.0892 | 2.51 | 2.05 | 3.38 | 2.31 | 1.78 | 3.16 | 2.86 | 1.23 | 2.93
TCGAGTAGGTTACGGGGGCAATCAGGGATGAAGA | 4.86 | 6.27 | 1.35 | 2.64 | 0.755 | 2.99 | -0.0158 | 2.43 | 2.12 | 3.25 | 2.36 | 1.52 | 2.73 | 3.4 | 0.675 | 2.03
TCGAGTAAGTTACGGGGGCATTCAGGGATGAAGA | 1.55 | 3.02 | 0.93 | 2.63 | 1.19 | 2.22 | 0.119 | 1.34 | 1.15 | 1.48 | 0.746 | 1.48 | 1.4 | 3.54 | 0.682 | 3.03
CTATGTAGGTTAAGGGGGTCATTTAGTTTGAAAG | 7.59 | 7.5 | 3.59 | 5.59 | 10.3 | 5.8 | 1.96 | 3.51 | 3.86 | 5.19 | 3.66 | 2.54 | 5.85 | 3.83 | 2.03 | 5.81
CCGAGTAGGTTACGAGGGGGCATTAAGTGCGAAT | 4.89 | 4.4 | 2.11 | 4.77 | 7.4 | 2.72 | 0.983 | 2.15 | 2.04 | 3.1 | 2.45 | 1.56 | 2.14 | 3.52 | 0.655 | 3.56
